From PubChem
An excerpt weighted towards active compounds, which were near 0.88% of everything screened.
RGS4 inh: inhibitors of human regulator of G protein signaling 4; P49798; Transcreener GDP fluorescence polarization, RGS4-accelerated GTP hydrolysis; Potency, µM (highest dose often 114 µM), without a hit: at the highest dose activity change, negative = inhibition, usual class: inhibitors; 390,000 tested, 0.039% active; AID 504845; note: potency is the fitted concentration of half-maximal effect; % is set by controls: 0 for no effect and ±100 for the full control effect; nearly all actives have a fitted effect of over 75% in size
Target sequence (P49798 whole entry, looked up): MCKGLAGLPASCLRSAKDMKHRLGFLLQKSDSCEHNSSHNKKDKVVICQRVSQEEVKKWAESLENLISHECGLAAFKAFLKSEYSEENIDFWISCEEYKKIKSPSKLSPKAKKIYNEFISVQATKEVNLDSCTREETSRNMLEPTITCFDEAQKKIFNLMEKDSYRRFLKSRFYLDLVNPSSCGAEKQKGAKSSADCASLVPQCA
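MLSMR compounds (23 nl, pin-transferred) preincubated 10 min at room temperature with a 500nM (2x) first reagent, then RGS4 at 900nM (2x) plus Transcreener GDP mix added; fluorescence polarization (620/688 nm) read before and after 90 min at 30 °C.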
Glioma ERSR ind: induces the endoplasmic reticulum stress response in human glioma cells. U87-MG GRP78 promoter luciferase reporter, 16 h. Potency, µM, without a hit: at the highest dose activation, usual class: activators. 420,000 tested, 0.02% active. AID 602332; note: potency is the fitted concentration of half-maximal effect; series mostly up to about 76 µM; % of control where 0% means no effect; nearly all actives have a fitted effect of over 35% in size
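Stably transfected U87-MG human glioma cells carrying a GRP78-based luminescent sensor were seeded at 1000 cells/well, pin-dosed with compounds and incubated 16 h. Luciferase reagent was then added, and end-point luminescence was read after 10 min at room temperature.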
Six1-Eya2 inh: Six1/Eya2 interaction inhibition; Q15475+O00167; AlphaScreen GST-Six1/His-Eya2 binding, biochemical; stronger effect = lower value; activity change, % (concentration not given with the values); 360,000 tested, 0.56% active; AID 651725; in the data active = activity change below about -65%; inconclusive = mostly about -30% to -63%; note: % is set by controls: 0 for no effect and ±100 for the full control effect
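AlphaScreen luminescence read after one hour at 37 °C in darkness. Pin-transferred compounds met GST-Six1 and His-Eya2 protein (5X stock 250 nM/500 nM) plus glutathione donor and Ni-chelate acceptor beads (5X, 50 ug/mL).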
CtBP-E1A inh: inhibitors of CtBP/E1A interaction. AlphaScreen GST-E1A/His-CtBP binding, 1536-well; stronger effect = lower value. activity change, % (test concentration not listed). 340,000 tested, 0.49% active. AID 651724; in the data active = activity change below about -65%; inconclusive = mostly about -30% to -63%; note: % is set by controls: 0 for no effect and ±100 for the full control effect
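GST-E1A and His-tagged CtBP (125 nM each as 5X stock) were preincubated with pin-transferred compound for 2 h at 37 °C in the dark, then glutathione donor and nickel acceptor beads were added for 1 h before AlphaScreen reading.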
pAkt inh: blocks phosphorylation of Akt; Neuro2A IGF-stimulated pAkt S473 HTRF, 20 min; stronger effect = lower value; activity change, % for hits at 50 µM; 360,000 tested, 0.32% active; in the data active = activity change below about -80%; inconclusive = mostly about -51% to -80%; note: % is set by controls: 0 for no effect and ±100 for the full control effect
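Neuro2A cells (4,500/well, DMEM with 0.5% FBS) were treated with compound at a single 50 µM final concentration, stimulated with 6 nM IGF for 20 min at 37 °C, and lysed. Phospho-Akt Ser473 was read by HTRF as 665/615 ratio ×10^4.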
* marks the source's active call; other numbers are inactive results; ! = not confirmed by another sample; [ ] = another dose, or the depositor's remark. Unless noted, calls come from the whole dose curve; as a rule, active = well fitted curve in the direction sought with a large enough effect; inconclusive = small, poorly fitted or top-dose-only effect, or another doubt; inactive = no such curve, though single readings can be large; an effect the other way counts as inactive or inconclusive.

What do the screens show for `Cc1c(Cc2ccccc2)c(=O)oc2cc(OCc3nn[nH]n3)ccc12`?
RGS4 inh: 12%; Glioma ERSR ind: -5%; Six1-Eya2 inh: -26; CtBP-E1A inh: -11; pAkt inh: inactive

How did CC/C(=C\c1ccc(C(=O)OC)cc1)c1cc(OC)cc2oc3ccccc3c12 do in these assays?
Glioma ERSR ind: -1%

How did O=C(N/N=C/c1ccc(O)cc1)c1csc2ccccc12 do in these assays?
RGS4 inh: -51%; Glioma ERSR ind: inconclusive; Six1-Eya2 inh: -13; CtBP-E1A inh: -20; pAkt inh: -107%*

Results for O=C(NNC(=O)c1ccccn1)c1cccc([N+](=O)[O-])c1 ?
RGS4 inh: 1%; Glioma ERSR ind: 6%; Six1-Eya2 inh: -82*; CtBP-E1A inh: -66*; pAkt inh: inactive

How did O=[N+]([O-])c1cc(CN2CCOCC2)c2cccnc2c1O do in these assays?
RGS4 inh: inconclusive; Glioma ERSR ind: -1%; Six1-Eya2 inh: -88*; CtBP-E1A inh: -4; pAkt inh: inactive

What do the screens show for `COC(=O)c1ccccc1-c1cc(C)cc2c1OC(CNC(=O)c1cnc(C)cn1)C2` (stereo not given)?
Glioma ERSR ind: 0%

Results for COc1cc2nc(N3CCCN(C)CC3)nc(OC3CCN(C)CC3)c2cc1OC ?
Glioma ERSR ind: -5%

Results for O=C(C[n+]1ccncc1)c1ccc2ccccc2c1 ?
Glioma ERSR ind: -1%

Results for O=c1oc2ccccc2cc1-c1csc(NN=C2CCCC2)n1 ?
RGS4 inh: -5%; Glioma ERSR ind: 3%; Six1-Eya2 inh: 21; CtBP-E1A inh: 22; pAkt inh: inactive

How did C/C(=N\NC(=O)c1nnn(-c2nonc2N)c1CN(C)c1ccccc1)c1ccccn1 do in these assays?
RGS4 inh: -10%; Glioma ERSR ind: -3%; Six1-Eya2 inh: -91*; pAkt inh: inactive

How did COCCn1c(=O)[nH]c2cc(C(=O)NCCN3CCN(c4cccc(Cl)c4)CC3)ccc2c1=O do in these assays?
RGS4 inh: 33%; Glioma ERSR ind: -6%; Six1-Eya2 inh: -11; CtBP-E1A inh: -19; pAkt inh: -118%*

How did O=[N+]([O-])c1ccc(N/N=C2\CC3CC=CC23)cc1 (stereo not given) do in these assays?
RGS4 inh: 13%; Glioma ERSR ind: 3%; Six1-Eya2 inh: -13; CtBP-E1A inh: -14; pAkt inh: inactive

Results for COc1ccc(CC(N)c2csc(Nc3ccccn3)n2)cc1 (stereo not given) ?
Glioma ERSR ind: -4%; Six1-Eya2 inh: -88*; CtBP-E1A inh: -92*; pAkt inh: inactive

Results for Cc1cccc(CNC(=O)c2c3n(c(C)cc2=O)-c2ccccc2SC(c2ccsc2)C3)n1 (stereo not given) ?
Glioma ERSR ind: -4%

How did O=C(O)c1cccc(Nc2nc(-c3cc4ccccc4oc3=O)cs2)c1 do in these assays?
RGS4 inh: -24%; Glioma ERSR ind: -4%; Six1-Eya2 inh: -78*; CtBP-E1A inh: -79*; pAkt inh: inactive

Results for COCCCn1c(-c2ccccc2)nc2ccccc2c1=O ?
RGS4 inh: 9%; Glioma ERSR ind: -1%; Six1-Eya2 inh: 3; CtBP-E1A inh: -1; pAkt inh: -121%*

What do the screens show for `COCC(=O)Nc1cc(C(=O)NC2Cc3ccccc3C2)cc2nc(-c3cccnc3)n(C)c12`?
Glioma ERSR ind: -2%

How did Cc1ccc(-c2nn(-c3ccccc3)cc2C=C2SC(=S)N(CCS(=O)(=O)O)C2=O)cc1 do in these assays?
Glioma ERSR ind: 0%; Six1-Eya2 inh: inconclusive; CtBP-E1A inh: inconclusive; pAkt inh: inactive

How did CCCOc1ccc(CC(=O)NCC2(c3ccccc3)CCOCC2)cc1OC do in these assays?
RGS4 inh: 28%; Glioma ERSR ind: -5%; Six1-Eya2 inh: 8; CtBP-E1A inh: -4; pAkt inh: -117%*

Results for CCCn1c(=O)c2ccccc2n2c(Sc3nnnn3-c3ccccc3)nnc12 ?
RGS4 inh: inconclusive; Glioma ERSR ind: 0%; Six1-Eya2 inh: -9; CtBP-E1A inh: -2; pAkt inh: inactive

What do the screens show for `CN(C)CCSc1nnc2sc3ccccc3n12`?
RGS4 inh: 10%; Glioma ERSR ind: -3%; Six1-Eya2 inh: -1; CtBP-E1A inh: -1; pAkt inh: -106%*

How did N#C/C(=C\c1c(Cl)cccc1Cl)c1nc2ccccc2[nH]1 do in these assays?
RGS4 inh: 5%; Glioma ERSR ind: -1%; Six1-Eya2 inh: -3; CtBP-E1A inh: 1; pAkt inh: inactive

How did O=C(c1ccc(S(=O)(=O)N2CCCCC2)cc1)N1CCCc2ccccc21 do in these assays?
RGS4 inh: -9%; Glioma ERSR ind: -4%; Six1-Eya2 inh: -7; CtBP-E1A inh: 3; pAkt inh: -108%*

Results for Cc1nn(-c2ccccc2)c(C)c1/C=C/C(=O)OCC(=O)N(C)C1CCS(=O)(=O)C1 (stereo not given) ?
RGS4 inh: -18%; Glioma ERSR ind: -2%; Six1-Eya2 inh: 0; CtBP-E1A inh: inconclusive; pAkt inh: inactive

How did COc1cc(/C=C2\SC(=Nc3ccc(O)cc3)NC2=O)cc(OC)c1O do in these assays?
RGS4 inh: -17%; Glioma ERSR ind: -1%; Six1-Eya2 inh: inconclusive; CtBP-E1A inh: -65*; pAkt inh: inactive

How did O=C(O)Cc1c[nH]c2ccc(O)cc12 do in these assays?
RGS4 inh: 21µM*!; Glioma ERSR ind: -2%; Six1-Eya2 inh: -1; CtBP-E1A inh: 1; pAkt inh: inactive

Results for COc1ccc(CN(Cc2ccccc2)C(=O)c2ccno2)cc1COc1ccc(NC(C)=O)cc1 ?
RGS4 inh: -33%

How did CC(C)CC(N)c1csc(Nc2ccc(C(=O)NCCCO)cn2)n1 (stereo not given) do in these assays?
Glioma ERSR ind: -4%; Six1-Eya2 inh: -70*; CtBP-E1A inh: -78*; pAkt inh: inactive

How did COCCN(C)C(=O)c1cnn(-c2nccc(-c3cc(OC)ccc3OC)n2)c1C do in these assays?
Glioma ERSR ind: 0%

What do the screens show for `Fc1cccc(CSc2ccc3nnc(-c4cccnc4)n3n2)c1`?
RGS4 inh: -8%; Glioma ERSR ind: -4%; Six1-Eya2 inh: -67*; CtBP-E1A inh: inconclusive; pAkt inh: inactive

How did CN1CCCN(C2C3CC4CC(C3)CC2C4)CC1 (stereo not given) do in these assays?
RGS4 inh: -12%; Glioma ERSR ind: inconclusive; Six1-Eya2 inh: -1; CtBP-E1A inh: -7; pAkt inh: -121%*

What do the screens show for `COC(=O)c1cccc(C(=O)NCc2nc(-c3ccccc3NC(C)=O)oc2C)c1`?
Glioma ERSR ind: -2%

What do the screens show for `Cc1ccnc(NC(c2ccccc2F)c2ccc3cccnc3c2O)c1` (stereo not given)?
RGS4 inh: -14%; Glioma ERSR ind: -3%

Results for COc1ccccc1CNC(=O)c1cnn(-c2nccc(-c3cccs3)n2)c1C ?
Glioma ERSR ind: -2%
